What was measured:
Test in all cases: PBM binding z-score (relative to random genomic background probes); higher = stronger binding; sequences stand for … in GC…GCGATTGACAGCGTAGAATGAAGG
[1] = test system: FXR:RXRa (NR concentration 270 nM, RXRa partner concentration 90 nM)
In short: (§1)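 The probes on custom Agilent 4×180K protein-binding microarrays were double-stranded, with 34-nt variable regions bearing direct-repeat seeds, single-nucleotide variants, half-site ablations and random human genomic background sequences. Incubation lasted 1 h with ligand-free nuclear receptor dimers in PBS pH 7.4, 2% milk, 0.02% Triton X-100, 1 mM DTT, 0.2 mg/mL BSA and 0.4 mg/ml salmon testes DNA. Antibodies against each partner (one per run) detected bound dimers, and fluorescence scans were regression-normalized. Binding z-scores take the random background probes as reference.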

[2] = test system: LXRa:RXRa (NR concentration 270 nM, RXRa partner concentration 90 nM)
In short: as §1

[3] = test system: LXRa homodimer (NR concentration 270 nM)
In short: as §1

[4] = test system: LXRb:RXRa (NR concentration 270 nM, RXRa partner concentration 90 nM)
In short: as §1

[5] = test system: LXRb homodimer (NR concentration 270 nM)
In short: as §1

[6] = test system: PPARa:RXRa (NR concentration 270 nM, RXRa partner concentration 90 nM)
In short: as §1

[7] = test system: PPARg:RXRa (NR concentration 180 nM, RXRa partner concentration 90 nM)
In short: as §1

[8] = test system: PPARg:RXRa 270nM:90nM, anti-RXR (NR concentration 270 nM, RXRa partner concentration 90 nM)
In short: as §1

[9] = test system: PPARg:RXRa 30nM:10nM, anti-RXR (NR concentration 30 nM, RXRa partner concentration 10 nM)
In short: as §1

[10] = test system: PPARg:RXRa 90nM:30nM, anti-RXR (NR concentration 90 nM, RXRa partner concentration 30 nM)
In short: as §1

Sequence | PBM binding z-score [1] | PBM binding z-score [2] | PBM binding z-score [3] | PBM binding z-score [4] | PBM binding z-score [5] | PBM binding z-score [6] | PBM binding z-score [7] | PBM binding z-score [8] | PBM binding z-score [9] | PBM binding z-score [10]
ATACCAAGGTGGTCGTGAGGTCGTTGATACTAAC | 1.49 | 0.821 | 0.382 | 1.05 | -0.378 | 1.21 | 0.268 | 0.0614 | -0.274 | -0.258
CCTAGTTGGTCAGGAGGTCACACATCGGATATGA | 3.47 | 3.35 | 2.05 | 3.2 | 0.972 | 4.03 | 3.29 | 3.64 | 1.24 | 2.91
AGAACGAGGGCAAGCTGAGTTGATAGCAGAGTAG | 0.521 | 0.295 | -0.476 | 0.14 | -0.878 | 1.4 | 1.32 | 1.19 | 0.0687 | 0.484
TCTTGCAGATCAAAGGTTAAGAAAGCCGAAGCCT | 1.5 | 1.61 | -0.333 | 1.79 | -0.606 | 4.12 | 5.83 | 6.41 | 5.71 | 6.62
TTACCAAGGTGAAGGGTCGTTGATGCACGCCTTG | 1.88 | 1.13 | -0.449 | 1.03 | -0.693 | 3.65 | 6.01 | 6.42 | 4.63 | 6.33
TTTCCAAGGTGAGCTGAGGTCGTTGATCCAACTC | 2.71 | 1.69 | -0.117 | 0.979 | -0.192 | 1.94 | 0.0102 | 1.07 | 0.576 | 0.913
CGAACTAGGTCATCCAGAACAGTGAATACATTGA | 4.08 | 2.69 | 0.739 | 2.14 | 0.118 | 4.64 | 7.99 | 6.91 | 4.38 | 6.42
ACTAGCAGGCCAAGGCTCACTCAAGATTAGTCCG | -0.393 | -0.377 | -0.331 | -0.701 | -0.95 | -0.271 | 0.588 | 0.682 | -0.134 | 0.168
ATCTCTAGGTAAAAGTTCAGTGTATCCCGAGGAT | 0.805 | 1.47 | 1.82 | 1.14 | 0.968 | 4.08 | 7.71 | 8.23 | 7.05 | 9.47
AGAATGAGGTTATACGTAGATCAGGGGAGAAAGT | 1.99 | 1.93 | 0.147 | 1.96 | 0.558 | 3.05 | 1.83 | 2.06 | 0.697 | 1.06
ACTATTTGTTGACTTAGGGCAACCGATACGACGC | 0.226 | 0.188 | 0.404 | 0.344 | 1.56 | 0.197 | 0.97 | 0.737 | 0.434 | 0.364
ATAGACAGGTGAGTGAAGGTAACTCAGCTGGACG | 0.729 | 0.567 | -0.416 | -0.043 | 0.00945 | 0.437 | 0.69 | 0.369 | 0.155 | 0.444
ATCTCTAGGTAAGACTCAGTTCAGTGGAGAACGC | 0.367 | 0.505 | 0.914 | 0.328 | 0.692 | 0.228 | 0.00731 | 0.28 | 0.129 | 0.315
CGACCAAGGTCAAAGGTCAGTGAAGAGATGACGG | 8.72 | 6.8 | 3.14 | 6.54 | 1.18 | 7.07 | 11.3 | 9.46 | 9.86 | 10.4
ACTAGCAGGCCAAGGGTCAATCAAGATTAGTCCG | 3.02 | 2.94 | 0.134 | 2.96 | -0.379 | 4.64 | 8.14 | 7.68 | 6.29 | 8.3
GCGAATGGGGCAAAGCAGGTTACCATAAGGTTGG | 0.135 | 0.262 | -0.483 | 0.474 | -0.239 | 1.31 | 0.647 | 0.187 | -0.478 | -0.292
ATCGAAAGGTCGAAGGTTAGTATACCCACCCGAA | 4.06 | 3.5 | 0.517 | 3.05 | 0.649 | 4.71 | 4.46 | 5.12 | 2.51 | 4.28
ATCGAAAGGTCGTGAGGTGAGTAGACAGAAAGGC | 5.21 | 4.15 | 0.0462 | 2.98 | 0.701 | 4.93 | 3.83 | 4.25 | 1.29 | 3.08
TCATATAGGGAATACAGGTGAAAGTCGGCATCTA | 1.31 | 1.1 | 0.252 | 0.958 | 0.236 | 1.92 | 1.16 | 2.76 | 4.44 | 3.22
CAAACTAGGTCACGAAAGATCAAAGTCGAATGAC | 4.53 | 5 | 0.705 | 3.03 | 0.541 | 5.84 | 9.56 | 7.69 | 6.2 | 7.72
CGAACTAGGTCTGAACAGGACAGTGAAGGATGAT | -0.499 | -0.813 | -0.618 | -0.891 | -0.912 | -0.134 | 0.652 | -0.276 | -0.221 | -0.128
TGAATGAGGTTATAAGCTCAGGGAACGTTGCAAA | 1.24 | 0.975 | -0.535 | 1.01 | -0.391 | 2.67 | 0.877 | 2.07 | 0.7 | 1.54
CCTACTGGGCCACCAGGTCATTGATATCAACGTT | 1.25 | 1.07 | 0.943 | 1.56 | -0.0133 | 3.16 | 4.32 | 4.3 | 1.41 | 3.26
CTCGAAAGGTCGTGCTCAGGTGAGTATTCCAAAC | 5.42 | 3.85 | 0.158 | 3.32 | 0.259 | 4.52 | 2.26 | 3.47 | 0.582 | 1.86
